Six1-Eya2 inh = Six1/Eya2 interaction inhibition; AlphaScreen GST-Six1/His-Eya2 binding, biochemical; hits give low values; AID 651725; activity change, % (concentration not given with the values); Q15475+O00167; actives 0.56% (n = 360,000); in the data active = activity change below about -65%; inconclusive = mostly about -30% to -63%; note: % is set by controls: 0 for no effect and ±100 for the full control effect
Target sequence (O00167 whole entry, looked up): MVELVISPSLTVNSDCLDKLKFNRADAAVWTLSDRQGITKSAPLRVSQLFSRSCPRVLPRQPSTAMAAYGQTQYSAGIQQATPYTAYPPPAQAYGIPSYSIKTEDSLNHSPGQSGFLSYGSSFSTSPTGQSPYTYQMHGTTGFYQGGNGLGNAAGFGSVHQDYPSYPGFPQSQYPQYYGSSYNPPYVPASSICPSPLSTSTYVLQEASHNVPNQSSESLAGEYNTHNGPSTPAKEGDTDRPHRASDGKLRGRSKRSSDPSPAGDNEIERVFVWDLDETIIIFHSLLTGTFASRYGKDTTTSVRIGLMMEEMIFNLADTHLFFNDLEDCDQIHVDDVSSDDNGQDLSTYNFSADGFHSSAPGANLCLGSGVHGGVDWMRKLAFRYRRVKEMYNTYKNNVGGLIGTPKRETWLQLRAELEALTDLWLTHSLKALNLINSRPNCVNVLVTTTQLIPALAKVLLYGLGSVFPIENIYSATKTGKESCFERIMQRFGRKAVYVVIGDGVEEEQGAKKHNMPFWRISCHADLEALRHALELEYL
Target sequence (Q15475 whole entry, looked up): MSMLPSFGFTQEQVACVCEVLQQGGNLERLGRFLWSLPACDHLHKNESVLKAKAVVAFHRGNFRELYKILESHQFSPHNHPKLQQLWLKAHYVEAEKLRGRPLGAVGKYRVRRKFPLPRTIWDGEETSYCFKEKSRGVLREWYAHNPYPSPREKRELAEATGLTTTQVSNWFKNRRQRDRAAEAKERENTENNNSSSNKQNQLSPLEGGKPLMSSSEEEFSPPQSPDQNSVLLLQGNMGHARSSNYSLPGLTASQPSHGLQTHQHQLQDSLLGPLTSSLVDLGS
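GST-Six1 + His-Eya2 (5X stock: 250/500 nM); Tris pH 8.0, 300 mM NaCl, 0.05% BSA, 0.02% Tween 20; GSH donor/Ni acceptor beads; 1 h 37 °C dark; AlphaScreen readout.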
S2 tox = viability counter-screen for ATXN expression inhibitors; Potency, µM (highest dose often 56.7 µM), hits mostly cytotoxic; AID 651635; S2 cells (HEK-293 line with an ATXN2-luciferase reporter) viability, CellTiter-Fluor protease fluorescence, 24 h; actives 0.49% (n = 400,000); note: potency is the fitted concentration of half-maximal effect; nearly all actives have a fitted effect of over 40% in size
CtBP-E1A blk = CtBP/E1A binding inhibition; AlphaScreen GST-E1A/His-CtBP binding, 1536-well; hits give low values; activity change, % (no concentration beside the values); actives 0.49% (n = 340,000); AID 651724; in the data active = activity change below about -65%; inconclusive = mostly about -30% to -63%; note: % is set by controls: 0 for no effect and ±100 for the full control effect
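Homogeneous bead-based format: GST-tagged E1A captured on glutathione donor beads, His-tagged CtBP on nickel acceptor beads; compounds precede bead addition by 2 h at 37 °C.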
ATXN2 expr inh = inhibitors of ATXN2 expression. HEK-293 ATXN2-luciferase reporter, luminescence, 24 h. Potency, µM (top dose mostly 57 µM), inactives show at the top dose activity change, negative = inhibition, most hits filed as inhibitors. actives 0.72% (n = 360,000). AID 1745845; note: potency is the fitted concentration of half-maximal effect; % is set by controls: 0 for no effect and ±100 for the full control effect; nearly all actives have a fitted effect of over 55% in size
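ATXN2-luciferase reporter cells (luciferase flanked by upstream and downstream ATXN2 gene portions) were treated 24 h at 37 °C with compounds at up to 57 uM. SteadyGlo luminescence gave expression; GF-AFC fluorescence gave viability.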
TGFb inhibitor = blocks TGF-b signaling. HepG2 CAGA-GFP TGF-b/SMAD3 reporter, GFP fluorescence, 18 h; TGF-beta stimulated, 500 pg/mL final. Potency, µM (highest dose often 46.1 µM), for inactives: at the top dose activity, negative = inhibition, hits mostly inhibitors. actives 1.2% (n = 410,000). AID 588855; note: potency is the fitted concentration of half-maximal effect; % is set by controls: 0 for no effect and ±100 for the full control effect; nearly all actives have a fitted effect of over 65% in size
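HEPG2 CAGA-GFP, 1000 cells/well; 2 h settle, 37 C; cpd via pin tool; TGF-b 500 pg/mL final; 18 h, 37 C; GFP imaging ex488/em500-530; %Activity normalised to -TGF-b and +DMSO controls; CRC fit, curve class.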
HepG2 viability = counter-screen for TGF-b inhibitors: cytotoxicity in HepG2 cells. Potency, µM (doses to about 46.1 µM), inactives show at the highest dose activity change, negative = cytotoxicity, actives largely listed as cytotoxic. HepG2 CAGA-GFP viability, ATP luminescence, 18 h. AID 588856. actives 0.76% (n = 410,000); note: potency is the fitted concentration of half-maximal effect
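HepG2 CAGA-GFP cells (1000/well, DMEM with 1% FBS) received compound, then TGF-beta at 500 pg/mL final, and were incubated 18 hours at 37 degrees C. Viability was read by CellTiter-Glo luminescence. Media-only wells were set as complete cell-killing and DMSO as no toxicity.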
* = called active by the depositor; i = inactive; ? = inconclusive; . = not tested or not shown; [ ] = remark or other dose. Shown are actives, neighbours in structure and some others; about 2.8% of the full set was active somewhere. Unless noted, calls come from the whole dose curve; as a rule, active = well fitted curve in the direction sought with a large enough effect; inconclusive = small, poorly fitted or top-dose-only effect, or another doubt; inactive = no such curve, though single readings can be large; an effect the other way counts as inactive or inconclusive.

SMILES	Six1-Eya2 inh	S2 tox	CtBP-E1A blk	ATXN2 expr inh	TGFb inhibitor	HepG2 viability
Cc1c(C(=O)N(C)C2CCOC2)sc2ncnc(NCC3(c4ccccc4)CCOCC3)c12 (configuration not stated)	.	i	.	.	.	.
Oc1ccc(N=Nc2ccc3c(c2)OCCO3)c2ncccc12	-75.8*	.	.	.	?	10.2%
N=C(N)c1ccc(N=Nc2c(O)ccc3c2[nH]c2ccccc23)cc1	?	?	-66.5*	?	?	-99.0%
COc1ccccc1CN1CCCC(n2cc(C(=O)N3CCCCC3)nn2)C1 (configuration not stated)	.	i	.	.	.	.
Cc1cc(=O)n(CC(=O)NCCC(C)C)c2c1c(C)nn2C	.	i	.	-2.9%	-33.7%	-19.7%
O=[N+]([O-])c1cc(S(=O)(=O)Oc2ccccc2)ccc1Cl	-15.4	i	15.3	11.2%	?	8.91µM*
Cc1ccccc1Nc1sc(C(=O)c2ccccc2)c(N)c1C(=O)NCc1ccc(Cl)cc1	.	?	.	?	?	-81.9%
CCCN(C)CCCOc1cc2nc(N3CCCN(C)CC3)nc(NC3CCN(C)CC3)c2cc1OC	.	.	.	.	14.1µM*	-0.9%
Cc1cccnc1-c1cccc2c1OC(CNC(=O)/C=C/c1cccs1)C2 (configuration not stated)	.	i	.	.	.	.
O=C(CN1C(=O)c2ccccc2C1=O)NCC(=O)OCC(=O)c1ccc(Br)cc1	-6.8	i	-5.7	-7.7%	-2.4%	-6.9%
Cc1c(C#N)c(NC(=O)CCl)n(Cc2cccs2)c1C	-1.8	.	-0.9	?	12.6µM*	-81.4%
O=C(Nc1c(C(=O)c2ccc(F)cc2)oc2ccccc12)c1cc(-c2ccccc2)on1	.	.	.	-0.8%	9.4%	-14.6%
CN(CC1CCCO1)S(=O)(=O)c1ccc(C(=O)Nc2ccccc2F)cc1 (configuration not stated)	11.8	i	-3.5	8.1%	1.5%	-14.6%
c1ccc(-c2noc(-c3ccco3)n2)nc1	-6.3	i	-4.7	-22.1%	-17.1%	6.7%
O=C(/C=C/c1ccccn1)NCC1Cc2cccc(-c3ncccn3)c2O1 (configuration not stated)	.	i	.	.	.	.
COCCCNc1cc(C)nc2ccccc12	2.0	i	3.7	3.2%	-5.6%	-19.0%
COC(=O)c1c(OCCN2CCCCC2)cc(=O)n2c1CCN(Cc1cccc3nccnc13)CC2	.	i	.	.	.	.
COc1ccc(OCCCC(=O)Nc2nc(-c3ccccn3)cs2)cc1	-23.9	i	-26.2	-15.0%[11.3 µM]	-22.2%	-0.8%
CC1=C(C(=O)Nc2ccccc2)C(c2ccc(C)cc2)N=C(Nc2nc3ccccc3o2)N1 (configuration not stated)	0.5	?	7.4	?	?	11.2µM*
O=C(c1ccoc1)N1CCN(c2cc(-c3ccco3)nc3cc(-c4ccccc4)nn23)CC1	0.0	?	6.7	25.1µM*	?	-12.6%
COc1cc(N(C)C)ccc1/C=C/c1ccnc2ccccc12	.	.	.	.	151.8%	-38.9%
COc1ccc(/C=C\C(=O)NCC(=O)N/N=C/c2ccc(O)cc2O)cc1	-88.0*	?	-17.5	.	-6.8%	-3.4%
Cc1ccc(NC(=O)Cc2coc3ccc(C(C)C)cc23)cc1Cl	.	?	.	-8.4%	11.2µM*	-32.1%
CCN(CC(=O)Nc1ccccc1C(F)(F)F)C(=O)C1CC(=O)N(Cc2ccccc2)C1 (configuration not stated)	-85.8*	?	-2.0	-1.2%	?	-0.2%
O=c1[nH]c2ccc(Cl)cc2c(-c2ccccc2)c1SC(=S)N1CCCCC1	-28.0	i	-27.1	-4.0%	-4.7%	-2.8%
SMILES	Six1-Eya2 inh	S2 tox	CtBP-E1A blk	ATXN2 expr inh	TGFb inhibitor	HepG2 viability
COc1ccc(F)c(Cn2cnc3c(cnn3C(C)(C)C)c2=O)c1Cl	.	.	.	.	2.8%	6.9%
Cc1ccc(S(=O)(=O)N2CCCc3cc(NS(=O)(=O)c4cccc(Cl)c4)ccc32)cc1	.	?	.	?	10µM*	-16.2%
COc1ccc(NC(=O)/C(Cl)=C(/Cl)S(=O)Cc2ccc(Cl)cc2)cn1 (configuration not stated)	-26.0	2.82µM*	-4.6	2.51µM*	2.24µM*	2.51µM*
O=C1C(NS(=O)(=O)c2cccs2)=C(N2CCOCC2)C(=O)c2ccccc21	-11.2	i	-16.4	-20.7%	?	-157.9%
CCCCNC(=O)CCCn1c(=O)c2ccccc2n(CC(=O)Nc2ccccc2OCC)c1=O	.	i	.	15.4%	0.1%	-4.0%
CCOc1cc(C2C(C#N)=C(N)OC(C)=C2C(C)=O)cc(Br)c1O (configuration not stated)	-7.2	i	3.1	0.7%	?	-4.9%
CCCCn1c(NCc2ccccc2O)nc2ccccc21	-1.5	?	-4.1	-11.8%	-16.4%	-9.4%
O=C(NCCO)c1cccc(-c2cnc3c(Nc4cccc(OC(F)(F)C(F)F)c4)nccn23)c1	-17.6	31.6µM*	-22.6	?	?	-58.1%
CN(C)CCCn1cnc2c(c1=N)C(c1ccccc1)c1ccc3ccccc3c1O2 (configuration not stated)	-0.7	?	.	.	?	-101.9%
COc1cccc(CNC(=O)c2c(OC)cc(=O)n3c2CCN(C(=O)c2ccc(C)s2)CC3)c1	.	i	.	.	.	.
Cc1ccc(NC(=O)Cn2cc(S(=O)(=O)N3CCCC3)c(S(=O)(=O)N3CCCC3)c2)c(C)c1	.	i	.	11.1%	-3.2%	3.4%
Cc1cc(-c2ccnc(-n3ncc(C(=O)NCC(C)(C)N4CCOCC4)c3C)n2)c(C)s1	.	i	.	.	.	.
O=C(CCC(=O)Nc1ccc(Br)cc1)N/N=C/c1ccccc1F	4.1	i	6.1	5.8%	-25.2%	1.78µM*
Cc1ccnc2c(Cl)ccc(Cl)c12	.	.	.	.	-15.4%	-20.5%
NC(COCc1ccccc1)c1csc(NC(=O)Nc2cccc(C(F)(F)F)c2)n1 (configuration not stated)	-12.5	.	-10.5	?	14.1µM*	-106.5%
CC(C)=CCNc1ncnc2c1ncn2[C@@H]1O[C@H](CO)[C@@H](O)[C@H]1O	.	?	.	-23.8%	.	.
O=C(CN1CC(=O)Oc2ccccc21)OCC(=O)c1ccc(Br)cc1	-90.7*	?	-86.7*	-35.5%	-11.2%	-26.8%
O=C(CCS(=O)(=O)c1nc(-c2cccs2)cc(C(F)(F)F)n1)Nc1ccc(Br)cc1	.	.	.	.	5.62µM*	10µM*
O=S(=O)(Nc1cccc(C(F)(F)F)c1)c1ccc(-c2cnc(C3CC3)o2)cc1	.	?	.	?	?	12.6µM*

Assay outcomes (PubChem BioAssay)
